Source: PubChem BioAssay (Tox21)
Records with an inconclusive call do not appear. Entries that show only a call come without a potency. Calls of active or inactive are those of the source. Unless noted, the call rests on the fitted dose curve; in most records, active means well fitted curve in the direction sought with a large enough effect in the repeat runs; inconclusive means weak or mixed curves; inactive means no such curve, though single readings can be large; an effect the other way counts as inactive or inconclusive.

What was measured:
[1] = qHTS assay to identify small molecule antagonists of the estrogen related receptor (ERR) signaling pathway - cell viability counter screen (AID 1224818); further: potency means the concentration at half of the fitted maximal effect
How it was run: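 ERR cells, 2,000 per well, compound added after 6 h and incubated 17.5 h at 37 C. Viability read by CellTiter-Fluor fluorescence after a further 30 min at 37 C.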

[2] = qHTS assay to identify small molecule antagonists of the estrogen related receptor (ERR) signaling pathway (AID 1224819; further: nearly all actives have a fitted effect of over 50% in size; further: potency means the concentration at half of the fitted maximal effect)
How it was run: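 ERR reporter cell line (NTP) plated at 2,000 cells/well, settled 6 h at 37C/5% CO2, then exposed to LOPAC compounds for 18 h at 37C. One-Glo luciferase luminescence read after 30 min at room temperature.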

[3] = test system: estrogen-related receptor alpha (ERRalpha) with PGC-1alpha coactivator, human; test: qHTS assay to identify small molecule antagonists of the estrogen related receptor signaling pathway with the pleiotropic PPARgamma coactivator (PGC) (AID 1224821; calls by dose curve; further: nearly all actives have a fitted effect of over 50% in size; further: potency means the concentration at half of the fitted maximal effect)
How it was run: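 Quantitative HTS for antagonism: PGC/ERR cells received compounds after 6 h attachment and were incubated 18 h at 37 C, with luminescence (One-Glo) as the endpoint.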

[4] = qHTS assay to identify small molecule antagonists of the estrogen related receptor signaling pathway with the pleiotropic PPARgamma coactivator (PGC) cell viability counter screen (AID 1224822; further: series mostly up to about 46 µM)
How it was run: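 PGC/ERR cells rested 6 h, then compound-treated 17.5 h at 37 C. CellTiter-Fluor added for 30 min at 37 C, viability measured by fluorescence intensity.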

[5] = qHTS assay to identify small molecule agonists of the estrogen related receptor signaling pathway with the pleiotropic PPARgamma coactivator (PGC) (AID 1224823); further: potency means the concentration at half of the fitted maximal effect
How it was run: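 Cell-based luciferase assay in the NTP-supplied PGC/ERR line, 2,000 cells/well; 18 h compound exposure at 37 C, luminescence after One-Glo.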

[6] = qHTS assay to identify small molecule agonists of the estrogen related receptor (ERR) signaling pathway (AID 1224820)
How it was run: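 Quantitative HTS of the LOPAC library used NTP ERR reporter cells treated 18 h at 37 C. Signal is luminescence after One-Glo addition and a 30 min room-temperature incubation.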

Structure (SMILES) | Potency [1] | Potency [2] | Potency [3] | Potency [4] | Potency [5] | Potency [6]
CN1Cc2sccc2C(c2ccc(O)c(O)c2)C1 (stereo not drawn) | inactive | inactive | inactive | inactive | inactive | 
c1ccc2c(c1)CCC[C@H]2Nc1nc2ccccc2[nH]1 | inactive |  | inactive | inactive |  | inactive
CCCCCCN(CCCCCC)C(=O)Cc1c(-c2ccc(F)cc2)[nH]c2ccccc12 | inactive |  |  |  |  | inactive
C=CCn1c(=O)c2c(nc(-c3ccc(S(=O)(=O)O)cc3)n2C)n(C)c1=O | inactive | inactive | inactive | inactive | inactive | 
COc1cc(N)c(Cl)cc1C(=O)OCCN1CCCCC1 | inactive | inactive | inactive |  | inactive | 
Cn1cnc2c(NCc3ccccc3)nc(NCCO)nc21 | inactive | inactive | inactive | inactive | inactive | 
Clc1ccc2c(N3CCN(CCCN4CCN(c5ccnc6cc(Cl)ccc56)CC4)CC3)ccnc2c1 | inactive | inactive |  | inactive | inactive | 
CN(C)CCCC1(c2ccc(F)cc2)OCc2cc(C#N)ccc21 (stereo not drawn) | inactive | inactive | inactive | inactive | inactive | 
COc1cc(/C=C(\C#N)C(=O)c2ccc(O)c(O)c2)cc(I)c1O | inactive | inactive | inactive | inactive | inactive | 
C[N+](C)(C)CCOP(=O)(O)OP(=O)([O-])OC[C@H]1O[C@@H](n2ccc(N)nc2=O)[C@H](O)C1O (stereo partly drawn) | inactive | inactive | inactive |  | inactive | 
CC(C)COC(=O)OCN1C(=O)CN(CCN2CC(=O)N(COC(=O)OCC(C)C)C(=O)C2)CC1=O | inactive | inactive |  | inactive | inactive | 
Nc1ccc(CCNc2ncnc3c2ncn3C2OC(CO)C(O)C2O)cc1 (stereo not drawn) | inactive | inactive | inactive | inactive | 12.3 µM (active) | 
N#C/C(=C\c1ccc(O)c(O)c1)C(=O)NCCCNC(=O)/C(C#N)=C/c1ccc(O)c(O)c1 | inactive | inactive | inactive |  | inactive | 
N[C@H](C(=O)O)[C@H](Cc1ccccc1)C(=O)O | inactive | inactive | inactive | inactive | inactive | 
Oc1cc2c(cc1O)C(c1ccccc1)CNCC2 (stereo not drawn) | inactive | inactive |  |  | inactive | 
CN1C2CCC1CC(OC(=O)C(O)c1ccccc1)C2 (stereo not drawn) | inactive | inactive | inactive | inactive | inactive | 

Structure (SMILES) | Potency [1] | Potency [2] | Potency [3] | Potency [4] | Potency [5] | Potency [6]
C[C@](Cc1ccc(O)c(O)c1)(NN)C(=O)O | inactive | inactive | inactive | inactive | inactive | 
OCC1NCC(O)C(O)C1O (stereo not drawn) | inactive | inactive | inactive | inactive | inactive | 
COc1cc(OC)c(/C=C2/C(=O)Nc3ccccc32)c(OC)c1 | 11 µM (active) | 11 µM (active) |  |  | inactive | 
CCN1/C(=C/C(C)=O)Sc2ccc(OC)cc21 | inactive | 11.9 µM (active) | 5.11 µM (active) |  | inactive | 
CC(=O)[C@H]1CCC2C3CC=C4C[C@@H](OS(=O)(=O)O)CC[C@]4(C)C3CC[C@@]21C (stereo partly drawn) | inactive | inactive | inactive |  | inactive | 
O=c1[nH]c2cc(Cl)ccc2c(O)c1-c1ccc(Oc2ccccc2)cc1 | inactive | inactive | inactive | inactive | inactive | 
O=C(O)c1cc2cc(F)ccc2[nH]1 | inactive | inactive | inactive | inactive | inactive | 
O=S(=O)(c1cccc2c(I)cccc12)N1CCCNCC1 | inactive |  | inactive | inactive |  | inactive
CC(C)NC[C@H](O)c1ccc(O)c(O)c1 | inactive | inactive | inactive | inactive | inactive | 
COc1ccc(Br)cc1S(=O)(=O)NC(=O)/C=C/c1ccccc1Cc1ccc2ccccc2c1 | inactive | inactive | inactive | inactive | inactive | 
C[C@H](NC(=O)/C(C#N)=C/c1ccc(O)c(O)c1)c1ccccc1 | inactive | inactive | inactive | inactive | inactive | 
Nc1nc(Nc2ccccc2)nc2c1ncn2[C@@H]1O[C@H](CO)C(O)[C@H]1O (stereo partly drawn) | inactive | inactive | inactive | inactive | 1.44 µM (active) | 
CC(C)NC[C@@H](O)c1ccc(O)c(O)c1 | inactive | inactive | inactive | inactive | inactive | 
Cn1ncc(S(=O)(=O)Cc2ccccc2)c(Br)c1=O | inactive | inactive | inactive |  | inactive | 
Nc1cc(Cl)c(NC2=NCCN2)c(Cl)c1 | inactive | inactive | inactive | inactive | inactive | 
